In PubChem BioAssay (NCATS):
Results filed as inconclusive are left out. Entries that show only a call come without a potency. A number with no mark means an inactive call. The source made the active and inactive calls. The call rests on the fitted dose curve; in most records, active means well fitted inhibition curve with a large enough effect; inconclusive means small, poorly fitted or top-dose-only effect; inactive means no such curve, though single readings can be large or run the other way. Positions of bridges follow the written chain, without caps; N, C: chain ends. Non-standard residues stand in square brackets, D forms with d. Residues, ends and D or L forms follow the SMILES beside them. *: point of attachment. X1 = CCC(C)C(N)C1=NC(C(=O)*)CS1; dOrn = NCCC[C@@H](N)C(=O)O

Assay: BET inhibitor-based combinations targeting novel dependencies in MECOM-rearranged (r) AML: HNT-34 cell line (AID 2202234); further: nearly all actives have a fitted effect of over 35% in size
Details: HNT-34 AML viability, CellTiter-Glo luminescence, 48 h; series mostly up to 46 µM
Description: Ecotropic viral insertion site 1 (EVI1) is located on chromosome 3q26.2 as part of the MECOM (MDS and EVI1 complex) locus. Under normal hematopoiesis, EVI1 is a regulator of hematopoietic stem cell maintenance and self-renewal and EVI1 levels decrease as the cells differentiate. In approximately 5-10% of de novo acute myeloid leukemia (AML) EVI1 is aberrantly expressed, including Chromosomal inv(3)(q21;q26.2) or t(3;3)(q21;q26.2) alterations (MECOM-r) that account for about 50% of AML with EVI1 overexpression 31. AMLs with high levels of EVI1 have a poor prognosis and an overall survival time averaging between 10-14 months. EVI1 overexpression confers resistance in leukemia cells, highlighting the need to develop new targeted therapies for EVI1 overexpressing AMLs. Here, we performed an unbiased chemical drug screening by evaluating the single agent activity of a collection of 2,480 oncology-focused, approved and investigational drugs (NCATS Mechanism Interrogation Plates, MIPE v5.0) against a panel of seven AML cell lines. These included four MECOM-r cell-lines (AML-191, AML-194, UCSD-AML1 and HNT-34) and three non-MECOM-r AMLs (MV4-11, OCI-AML3 and SET-2). Exploiting the mechanistic redundancy built in the library, we identified target-level sensitivities in MECOM-r AML cells and relative activity as compared to other AML subtypes.
A collection of 2480 mechanistically annotated dugs (MIPE v5.0) was used to screen four 3q26.2 rearranged AML cell lines and three non-3q26.2 rearranged AML cell lines. This library purposely exploits redundancy by including multiple inhibitors of key onco-targets, while simultaneously encompassing mechanistic diversity, targeting more than 800 distinct mechanisms of action. Briefly, cells were seeded in 5 uL of growth media using a Multidrop Combi dispenser into 1536 well white polystyrene tissue culture treated plates (Corning) at a density of 500cells/well. For each cell-line, for each of the 2480 drugs in MIPE v5.0 library, an 11-point dose curve was generated via a 1536 pin-tool. Plates were incubated for 48 hr at standard incubator conditions, covered by a stainless steel gasketed lid to prevent evaporation. Cell viability was determined by luminescence based, Cell Titer Glo assay (Promega). In detail, 3 uL of Cell Titer Glo were added to each well and plates were incubated at room temperature for 15 min with a stainless-steel lid in place. Luminescence readings were taken using a Viewlux (PerkinElmer) with a 2 s exposure time per plate. Compound dose-response curves were normalized to DMSO and empty well controls on each plate. Quantitative drug activity data from dose-response curves was determined utilizing area Under the Curve (AUC) and Z-transformed AUC (Z-AUC, a mean-centering transformation applied to each individual cell-line screened).
Potency means the concentration at half of the fitted maximal effect.

| SMILES | Potency | viability (% of control) |
| --- | --- | --- |
| OCc1ccccc1O[C@@H]1O[C@H](CO)[C@@H](O)[C@H](O)[C@H]1O | inactive |  |
| NC1(Cc2ccc(Cl)cc2)CCN(c2ncnc3[nH]ccc23)CC1 | 7.42 µM (active) |  |
| CC(N)C12CC3CC(CC(C3)C1)C2 (stereo not given) | inactive |  |
| CCN1/C(=C/C(C)=O)Sc2ccc(OC)cc21 | 18.6 µM (active) |  |
| CCN1CCN(CC(=O)Nc2ccc(-c3cccc4c(=O)cc(N5CCOCC5)oc34)c3sc4ccccc4c23)CC1 | 5.74 µM (active) |  |
| COc1cc(Nc2ncc3c(n2)-c2ccc(Cl)cc2C(c2c(F)cccc2OC)=NC3)ccc1C(=O)O | 1.18 µM (active) |  |
| COc1cccc(-c2ccc(NC(=O)C3=C(C(=O)O)CCC3)c(F)c2)c1 | inactive |  |
| Cn1c(=O)c(F)c(Nc2ccc(I)cc2F)c2c(=O)n(C[C@@H](O)CO)cnc21 | 0.0833 µM (active) |  |
| CCOC(=O)c1ccc(OC(=O)CCCCCN=C(N)N)cc1 | inactive |  |
| O=C(c1ccc(Nc2nccc(-c3cc4ccccc4s3)n2)cc1)N1CCC(N2CCCC2)CC1 | 5.25 µM (active) |  |
| O=C(/C=C/C#Cc1cccc(NS(=O)(=O)c2ccccc2)c1)NO | 0.723 µM (active) |  |
| OC(CCN1CCCCC1)(c1ccccc1)C1CC2C=CC1C2 (stereo not given) | inactive |  |
| O=C(O)c1cc(=O)c2c(OCC(O)COc3cccc4oc(C(=O)O)cc(=O)c34)cccc2o1 | inactive |  |
| COc1ccc2c(Oc3ccc(NC(=O)c4c(C)n(CC(C)(C)O)n(-c5ccccc5)c4=O)cc3F)ccnc2c1 | 4.68 µM (active) |  |
| CCOc1ccn(-c2ccc(F)cc2)c(=O)c1C(=O)Nc1ccc(Oc2ccnc(N)c2Cl)c(F)c1 | 11.8 µM (active) |  |
| Cn1c(=O)c2c(ncn2CC(O)CO)n(C)c1=O (stereo not given) | inactive |  |
| O=C1C(c2c(O)[nH]c3ccccc23)=Nc2ccccc21 | inactive |  |
| CC(C)c1c(C(=O)Nc2ccccc2)c(-c2ccccc2)c(-c2ccc(F)cc2)n1CC[C@@H](O)C[C@@H](O)CC(=O)O | 10.2 µM (active) |  |
| Nc1nc(Cl)nc2c1ncn2[C@@H]1O[C@H](CO)[C@@H](O)[C@@H]1F | 0.166 µM (active) |  |
| Cc1ccccc1-n1nc(-c2c(-c3ccc(F)cc3)nn3c2NC[C@@H](CO)C3)ccc1=O | inactive |  |

| SMILES | Potency | viability (% of control) |
| --- | --- | --- |
| COc1cc(N2CCN(C(C)=O)CC2)ccc1Nc1ncc(Cl)c(Nc2ccc(N3CCN(C(C)=O)CC3)cc2OC)n1 | 6.61 µM (active) |  |
| CC1CCC(n2c3cnccc3c3cnc(Nc4ccc5c(n4)CCN(C(=O)CO)C5)nc32)CC1 (stereo not given) |  | 92.3% [at 8.46 µM] |
| Cc1c(C(=O)Nc2ccc(N3C[C@@H](C)O[C@@H](C)C3)nc2)cccc1-c1ccc(OC(F)(F)F)cc1 | inactive |  |
| CN(C)C1CCN(C(=O)c2ccc(NC(=O)Nc3nc(N4CCOCC4)nc(N4CCOCC4)n3)cc2)CC1 | 0.105 µM (active) |  |
| CCC(C)C(N)C1=NC(C(=O)N[C@@H](CC(C)C)C(=O)N[C@H](CCC(=O)O)C(=O)N[C@H](C(=O)N[C@H]2CCCCNC(=O)[C@H](CC(N)=O)NC(=O)[C@@H](CC(=O)O)NC(=O)[C@H](Cc3cnc[nH]3)NC(=O)[C@@H](Cc3ccccc3)NC(=O)[C@H]([C@@H](C)CC)NC(=O)[C@@H](CCCN)NC2=O)[C@@H](C)CC)CS1 (stereo not given in full) (X1-L[dE]IK[dOrn]I[dF]H[dD]N; lactam 4-C) | inactive |  |
| CN(CCOc1ccc(NS(C)(=O)=O)cc1)CCc1ccc(NS(C)(=O)=O)cc1 | inactive |  |
| CC(C)C(=O)Nc1ccc([N+](=O)[O-])c(C(F)(F)F)c1 | inactive |  |
| CN(C)C(=O)C(CCN1CCC(O)(c2ccc(Cl)cc2)CC1)(c1ccccc1)c1ccccc1 | 20.9 µM (active) |  |
| CCN(c1cc(-c2ccc(CN3CCOCC3)cc2)cc(C(=O)NCc2c(C)cc(C)[nH]c2=O)c1C)C1CCOCC1 | inactive |  |
| NC1(C(=O)N[C@@H](CCO)c2ccc(Cl)cc2)CCN(c2ncnc3[nH]ccc23)CC1 | 10.5 µM (active) |  |
| Cn1nnc2c(C(N)=O)ncn2c1=O | inactive |  |
| Nc1nc(N)c2nc(CNc3ccc(C(=O)NC(CCC(=O)O)C(=O)O)cc3)cnc2n1 (stereo not given) | inactive |  |
| COc1cc2c(cc1OC)CN(CCc1ccc(NC(=O)c3cccc4c(=O)c5cccc(OC)c5[nH]c34)cc1)CC2 | inactive |  |
| N#Cc1ccc(NC(=O)Nc2ccccc2Br)c2n[nH]nc12 | inactive |  |
| CC(Cc1ccc(O)c(O)c1)(NN)C(=O)O (stereo not given) | inactive |  |
| CC(C(=O)O)c1ccc2c(c1)CC(=O)c1ccccc1S2 (stereo not given) | inactive |  |
| CC(C)N(CCCNC(=O)Nc1ccc(C(C)(C)C)cc1)C[C@H]1O[C@@H](n2ccc3c(N)ncnc32)[C@H](O)[C@@H]1O | inactive |  |
| NC(=O)c1ccc(-c2nc(-c3ccc4c(c3)OCO4)c(-c3ccccn3)[nH]2)cc1 | inactive |  |
| Clc1cc2c(NC3CCCC3)nnc(-c3ccncc3)c2cc1Cl | inactive |  |
| Cc1nc(N)sc1-c1ccnc(Nc2ccc(N3CCOCC3)cc2)n1 | 2.35 µM (active) |  |
